Source: PubChem
Compounds with a hit are over-represented: about 3.5% of the library has one in this group of screens.
MITF inh: MITF inhibitors, primary screen, biochemical, AlphaScreen, human. AlphaScreen MITF homodimerization, bead proximity signal. Microphthalmia-associated transcription factor (Homo sapiens), O75030. 650,000 compounds, 0.91% hits. inhibition, % at 2.6 µM; in the data active = inhibition above about 50%
GPR151 ag: activators of human GPR151, primary screen, cell-based, PathHunter beta-arrestin, luminescence; 650,000 compounds, 1% hits; PathHunter beta-arrestin GPR151 cells; activation, % at 11.2 µM; in the data active = activation above about 4.9%
TEAD-YAP block: TEAD-YAP interaction inhibition, primary screen, TEAD-YAP interaction inhibitor project, luminescence, HEK-TIYL cells; TEAD-Gal4/YAP UAS-luciferase luminescence; inhibition, % at 9.12 µM; 640,000 compounds, 1.4% hits; in the data active = inhibition above about 32%
FBW7 act: FBW7 E3 ligase activators, primary screen, biochemical, AlphaScreen, human; 650,000 compounds, 0.13% hits; AlphaScreen FBW7–phospho-cyclin E peptide binding, activator screen; normalized activity (activation), % at 26.1 µM; F-box/WD repeat-containing protein 7 (Homo sapiens), Q969H0; AID 1259310, 2017; in the data active = normalized activity above about 1.9%;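 note: purified mutant Fbw7 with reduced substrate affinity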
Each line names hits and unclear results; the compound was inactive in the other large screens; ! = not confirmed by another sample.

COc1ccc(CCNC(=O)c2ccc3c(c2)CC(c2nc4ccc(-c5ccnc(N)n5)cc4[nH]2)CO3)cc1 (configuration not stated)	TEAD-YAP block 41.1, FBW7 act 5.8
Cc1cc(=O)oc(C)c1C(=O)NCCCN1CCOCC1	none
O=S(=O)(c1ccc2c(c1)OCCO2)N1CCN(c2ccc(-c3ccccc3)nn2)CC1	none
CCOC(=O)c1csc2c1CCC/C2=N/OC(C)=O	TEAD-YAP block 36
O=C(Cn1cc2c(n1)CCCC2)NCCc1ccc(Cl)cc1	none
CC1CCc2nc(N)c(C#N)c(-c3cccnc3)c2C1 (configuration not stated)	TEAD-YAP block 50, FBW7 act 1.9
CC(=O)Oc1ccc(/C=C(/NC(=O)c2ccco2)C(=O)Nc2ccc([N+](=O)[O-])cc2)cc1	none
CC(O)Cn1c2ccccc2c2ccccc21 (configuration not stated)	none
COc1ccc(-c2nc3ncnc(Nc4ccc(NC(C)=O)cc4)c3[nH]2)cn1	none
CC(C)CCNS(=O)(=O)c1ccc(Oc2ccc(S(=O)(=O)NCCC(C)C)cc2)cc1	TEAD-YAP block 33.2
CCNC(=O)/C(C#N)=C/c1c(Oc2cc(C)ccc2C(C)C)nc2ccccn2c1=O	TEAD-YAP block 46.3
COc1ccc(/C=C2/SC(=Nc3ccccc3Cl)NC2=O)cc1	TEAD-YAP block 37.0
CCCS(=O)(=O)N1CCN(c2ccc(O)cc2)CC1	none
CCOC(=O)C1CCN(Cc2ccc(OC)cc2OC)CC1	none
COC(=O)c1cccc2c1NC(c1ccc(C(=O)O)cc1)C1CC=CC21 (configuration not stated)	MITF inh 68.5
CN1C(=O)c2ccc(NC(=O)c3ccccc3Br)cc2C1=O	FBW7 act 2.0
COc1ccccc1C1=NOC(C(=O)NCc2cccs2)C1 (configuration not stated)	TEAD-YAP block 40.9
COc1cc(NC(=O)c2cnc(N3CCN(c4ccccn4)CC3)c3ccccc23)cc(OC)c1OC	TEAD-YAP block 78
Nc1nonc1C(=O)N/N=C/c1cc([N+](=O)[O-])ccc1Cl	none
COc1cccc(Nc2nc(N3CCN(CCO)CC3)nc3c2cnn3C)c1	TEAD-YAP block 41
O=C(N/N=C/c1cccc([N+](=O)[O-])c1O)c1cccc([N+](=O)[O-])c1	MITF inh 52.8
COCCOC(=O)c1[nH]c2c(c1C)C(=O)CC(c1cccs1)C2 (configuration not stated)	TEAD-YAP block 49
C=CCOc1ccc(/C=C(\C#N)S(=O)(=O)c2ccccc2)cc1OCC	none
COc1ccccc1NC(=O)CN(c1cccc(C(F)(F)F)c1)S(C)(=O)=O	none
CCn1c(SCC(=O)Nc2ccc(C(C)=O)cc2)nnc1-c1ccco1	none
CCN(CC)c1ccc(N/C(N)=N/c2nc(C)cc(C)n2)cc1 (tested in a mixture with another compound)	TEAD-YAP block 58
OCCCNc1ncnc2c1c(-c1ccccc1)cn2-c1ccc(Br)cc1	none
CC(C)(C)NC(=O)CN(Cc1ccco1)C(=O)CNS(=O)(=O)c1ccccc1	none
Cc1ccccc1C(C1=C(O)CC(C)(C)CC1=O)C1C(=O)CC(C)(C)CC1=O (configuration not stated)	none
COc1cccc(C2CC(=O)N3CN(C4CCCCC4)CSC3=C2C#N)c1OC (configuration not stated)	none
C=CCc1cccc(Cl)c1OCCN1CCOCC1	none
COc1cccc(CNC(=O)c2cnc3ccc(-c4cn[nH]c4)cn23)c1	TEAD-YAP block 88
CC(C)(C)c1ccc(C(=O)Nc2ccc(O)cc2C(=O)O)cc1	TEAD-YAP block 33.7
C/C(=N\NC(=O)c1nnn(-c2nonc2N)c1-c1ccccc1)c1ccccc1O	TEAD-YAP block 44
COc1ccc(Br)cc1C(=O)NC(=S)Nc1ccccn1	none
Cn1c(/C=C/c2ccccc2)c([N+](=O)[O-])c(=O)n(C)c1=O	none
CCOc1ccc(-c2cc(C(=O)Nc3cc(=O)n(C)c(=O)n3C)c3ccccc3n2)cc1	TEAD-YAP block 76.4
COc1cc(NC(=S)NC(=O)/C=C/c2ccco2)ccc1NC(=O)c1ccco1	TEAD-YAP block 49
O=c1/c(=C\c2ccc3c(c2)OCO3)sc2nc3ccccc3n12	TEAD-YAP block 38
CC(=O)c1c(C)[nH]c(C(=O)CSc2nnc(NCc3ccccc3)s2)c1C	TEAD-YAP block 42
COc1ccccc1C(NC(C)=O)c1ccc2cccnc2c1O (configuration not stated)	MITF inh 57, TEAD-YAP block 33
O=C(Nc1ccc(Nc2nccc(-c3ccc4nc(C5CC5)[nH]c(=O)c4c3)n2)cc1)N1CCCC1	none
Cc1ccc2c(c1)c(=O)c1ccccc1n2CC(=O)Nc1ccc(OC(F)(F)F)cc1	none
C/C(=N\NC(=S)NCCc1ccccc1)c1ccccn1	TEAD-YAP block 88.1
Cc1cc(C)cc(NC(=O)c2sc3nc(SCC#N)n(CCc4ccccc4)c(=O)c3c2C)c1	none
CCN(CC)c1ccc(/C=C2/C(=O)N(c3ccccc3)N=C2C)cc1	MITF inh 68
COCCn1nnnc1C(C(C)C)N1CCN(c2ccc(OC)cc2)CC1 (configuration not stated)	none
CC(Oc1ccccc1)C(=O)NCc1ccc(F)cc1 (configuration not stated)	none
COc1cc(/C=C2/NC(=O)NC2=O)ccc1OCc1cccc(C(=O)O)c1	none
COc1cc(Nc2nccn3c(-c4ccccc4)cnc23)cc(OC)c1OC	TEAD-YAP block 59
CCN(CC)c1ccc(NC(=S)Nc2ccc(S(N)(=O)=O)cc2)cc1	MITF inh 74
CCN(CC)CCCNCC(=O)Nc1nc(C)cs1	TEAD-YAP block 94.8
CC(C)CNc1nccn2c(-c3cccc4cccnc34)cnc12	TEAD-YAP block 42
O=C(COc1cccc(N2C(=O)C3C4C=CC(C5CC45)C3C2=O)c1)c1ccc(Cl)cc1 (configuration not stated)	TEAD-YAP block 39
Cc1cc(/C=C2\C(=O)NC(=O)N(C)C2=O)c(C)n1-c1ccc(C(=O)O)cc1	none
NC(=O)/C(=N\O)c1nc(-c2ccc(Cl)cc2)cs1	TEAD-YAP block 32.2
COc1ccc(C2CC(=O)C3=C(C2)NC(C)=C(C(=O)OC2CCCCC2)C3c2ccc(OC)cc2)cc1 (configuration not stated)	none
CCOC(=O)CN=C(C)c1c(C)[nH]n(-c2nc3ccccc3s2)c1=O	TEAD-YAP block 49
O=C(Cn1ncc2ccc(Cl)cc21)N1CCCCCC1	none
COC(=O)c1cc(C(=O)Nc2nc(C)cc(C)n2)cc([N+](=O)[O-])c1	none
CCCCn1c(CNC(=O)c2cccs2)nnc1SC(C)C(=O)Nc1sc(C(=O)OCC)c(C)c1C(=O)OCC (configuration not stated)	none
Cc1ncn(-c2ccc(Nc3ncc(Cl)c(-c4cnn(C)c4)n3)cc2)n1	TEAD-YAP block 72
Cc1ccc(-n2cc(-c3ccccc3)c3c(N4CCC(C)CC4)ncnc32)cc1	none
CC(=O)OCCNc1cc(N2CCCCC2)c2noc3c2c1C(=O)c1ccccc1-3	MITF inh 57
CCOC(=O)C1(Cc2ccc(Cl)cc2)CCN(CC)CC1	none
COc1ccc(-c2cn3nc(N4CCCC(C(=O)O)C4)sc3n2)cc1 (configuration not stated)	none
CCCNc1nc2c(c(=O)n(C)c(=O)n2C)n1C(C)C	none
COc1cc(OC)c2c(c1)C1C=CCC1C(c1ccc(OC)c([N+](=O)[O-])c1)N2 (configuration not stated)	none
COCCNCCCOc1ccc(C(C)C)c(C)c1	none
O=C(CCCn1c2ccccc2c2cn[nH]c(=O)c21)NCCc1ccccc1	none
N/C(=N\OC(=O)c1ccc(F)cc1)c1ccccn1	TEAD-YAP block 56
